Tau fibril FP – inhibitors of human tau fibril formation; Potency, µM (series often up to 57.7 µM), hits mostly inhibitors; K18 P301L tau heparin fibrillization, Alexa594 FP, 6 h; P10636; AID 1468; hit rate 0.39% among 280,000; further: nearly all actives have a fitted effect of over 55% in size
Target sequence (P10636 561-689 P618L limits assumed): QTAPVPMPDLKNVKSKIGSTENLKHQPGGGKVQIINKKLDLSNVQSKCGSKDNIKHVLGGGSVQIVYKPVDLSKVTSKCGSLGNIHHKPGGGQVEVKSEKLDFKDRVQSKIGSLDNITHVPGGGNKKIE
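Steps: dispense K18 P301L tau (15 uM plus 0.24 uM Alexa 594 tracer, final) in pH 7 sodium acetate; add compound; add heparin (20 uM final); incubate 6 hr, 37 C; add ThT (30 uM final); after 1 hr ambient, read FP.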
TRb SRC2 PPI – inhibitors of human thyroid hormone receptor beta-SRC2 interaction | P10828 | TRbeta-SRC2 peptide binding, fluorescence polarization; receptor liganded with 1 µM T3 | Potency, µM (titrated, usually from 106 µM), most hits filed as inhibitors | hit rate 0.065% among 280,000 | AID 1469; further: nearly all actives have a fitted effect of over 50% in size
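Polarization signal, normalized between peptide-alone and full complex controls, measured compound effects on T3-liganded human TRb LBD (0.6 uM) binding 20 nM Texas Red SRC2 peptide after 5 hr.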
Tau fibril ThT – tau fibrillization inhibition (ThT binding) | recombinant tau K18 P301L, heparin-induced fibrillization, ThT fluorescence | AID 1460 | hit rate 2.1% among 270,000 | Potency, µM (doses to about 57.4 µM), usual class: inhibitors; further: nearly all actives have a fitted effect of over 55% in size
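K18 P301L tau (15 uM + 0.24 uM Alexa 594-tagged), heparin 20 uM, NaOAc pH 7, 6 h 37 C; ThT 30 uM, 1 h RT, ex 450/em 510 nm.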
TexasRed fluor – Texas Red fluorescence interference in TRb-SRC2 counter-screen. TRb/SRC2 Texas Red total fluorescence interference. Potency, µM (top dose mostly 106 µM). hit rate 0.29% among 280,000. AID 1479; active means well fitted curve in either direction with a large enough effect; inconclusive means small, poorly fitted or top-dose-only effect
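Flags fluorescent or light-absorbing compounds by total fluorescence, S + 2P, at 555 nm excitation and 632 nm emission. Mixture: 20 nM Texas Red SRC2 peptide, 0.6 uM human TRb LBD, 1 uM T3, 5% DMSO; compound exposure 5 h at ambient temperature.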
Tau fluor counter – counter-screen for tau fibril formation inhibitors; Potency, µM (top dose mostly 57.7 µM); hit rate 0.93% among 280,000; tau K18 P301L Alexa594 fluorescence, heparin fibrillization; further: nearly all actives have a fitted effect of over 55% in size
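Human tau K18 P301L (15 uM unlabeled, 0.24 uM Alexa 594-labeled) in 100 mM sodium acetate pH 7 with 20 uM heparin, 6 hr at 37 C. ThT 30 uM added, 1 hr ambient; Alexa 594 FP and total fluorescence read at 555/632 nm.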
Hits are given with their value; – = inactive; ? = inconclusive; · = not tested or not shown; ! = a repeat was not active; [ ] = dose if it differs, or a comment. Shown are actives, neighbours in structure and some others; about 3.1% of the full set was active somewhere. Unless noted, the call rests on the fitted dose curve; in most records, active means well fitted curve in the direction sought with a large enough effect; inconclusive means small, poorly fitted or top-dose-only effect, or another doubt; inactive means no such curve, though single readings can be large; an effect the other way counts as inactive or inconclusive.

SMILES	Tau fibril FP	TRb SRC2 PPI	Tau fibril ThT	TexasRed fluor	Tau fluor counter
CN1CCN(c2ncnc3c2[nH]c2ccc(F)cc23)CC1	–	–	–	–	–
COc1ccc(-c2nc(-c3cccc([N+](=O)[O-])c3O)cc(=O)o2)cc1OC	–	–	?	–	–
Cc1ccc(-c2ccc(/C=C(\C#N)C(N)=S)n2C)cc1	–	–	1µM	–	?
CCN(CC)c1ccc(NC(=O)c2ccccc2Br)cc1S(=O)(=O)Nc1ccccc1OC	?	–	25µM	–	–
Cc1cc(SCC(=O)c2ccc3c(c2)OCO3)nc2ccccc12	–	–	?	–	?
O=C(/C=C/c1cccc([N+](=O)[O-])c1)Nc1cccc(NC(=O)c2cccs2)c1	?	–	?	–	13µM[quencher]
Cc1ccccc1NC(=S)NC(NC(=O)COc1ccccc1)C(Cl)(Cl)Cl (configuration not stated)	?	–	14.1µM	–	–
O=[N+]([O-])c1ccc(/C=C2\CCC(C3=CCCC3)=C2N2CCOCC2)cc1	?	–	16µM	–	?
O=C(CNS(=O)(=O)c1cccs1)N1CCN(c2cccc(C(F)(F)F)c2)CC1	–	–	–	–	–
O=C(O)c1cc(O)c2c(c1)C(=O)c1cccc(O)c1C2=O	?	–	18µM	?	18µM![quencher]
CC(C)(C)C1CCC(OC(=O)CN2CCCCC2)CC1 (configuration not stated)	–	–	–	–	–
O=C(Nc1nc(-c2cc3ccccc3oc2=O)cs1)c1ccco1	–	–	–	–	–
Oc1ccccc1-c1nc2c3ccccc3c3ccccc3c2[nH]1	–	–	?	–	10µM[quencher]
O=C(O)/C=C/c1cn(-c2ccccc2)nc1-c1ccc(-c2ccc([N+](=O)[O-])cc2)o1	–	–	1.1µM	–	?
COc1ccc(N=C2NC(=O)/C(=C\c3ccco3)S2)cc1	–	–	10µM	–	?
CN(C(=O)CSc1nc2ccc(NC(=O)COc3ccccc3Cl)cc2s1)c1ccccc1	–	–	–	–	–
COc1ccc(-c2noc(CSc3nnc(Cc4ccccc4)n3-c3cccc(C)c3)n2)cc1OC	–	–	?	–	–
CCc1nnc(N/N=C/c2ccc(-c3ccc([N+](=O)[O-])cc3)o2)n1N	?	–	1.8µM	–	?
O=C(/C=C/c1ccccc1)Nc1sc2c(c1C(=O)O)CCC2	–	–	10µM	–	?
O=C(CO/N=C/c1ccccc1O)N1CCc2ccccc21	–	–	?	–	–
CC(=O)/C=C/C1C(C)=CCCC1(C)C (configuration not stated)	·	–	·	–	·
CCN1C/C(=C/c2ccc(N3CCOCC3)cc2)C(=O)/C(=C/c2ccc(N3CCOCC3)cc2)C1	–	–	0.63µM	–	–
CCn1ccc2cc(S(=O)(=O)N3CCCN(C(=O)NCC(C)C)CC3)ccc21	–	–	–	–	–
O=C(O)CC/C(=N\Nc1ccc(S(=O)(=O)N2CCOCC2)cc1[N+](=O)[O-])c1cccs1	–	–	11µM	–	–
C=CC(=O)OCC[N+](C)(C)C	·	–	·	–	·
